Measurements reported in PubChem BioAssay (Tox21).
Records with an inconclusive call do not appear. Entries that show only a call come without a potency. Values without a mark were called inactive. Active and inactive are the calls of the source. Calls come from the whole dose curve; as a rule, active = well fitted curve in the direction sought with a large enough effect in the repeat runs; inconclusive = weak or mixed curves; inactive = no such curve, though single readings can be large; an effect the other way counts as inactive or inconclusive.

Experiment: A CellTox Green Cytotoxicity Assay to monitor cytotoxicity in HepG2 cells - 16 hour (AID 1224876); note: nearly all actives have a fitted effect of over 45% in size
Conditions: CellTox Green fluorescence; series mostly up to 76.8 µM
In short: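 Nonlytic assay: viable cells exclude the dye, so fluorescence scales with cell death. HepG2 at 600 cells/well, compounds added after 5 h, signal read across 40 h.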
In the case of `COc1nc(N)nc2nc[nH]c12`, the Potency is reported as “inactive”.
With `OC1OCCOC1O` (centres undefined) the Potency was “inactive”.
With `CCCCCCC1(C)CCC(=O)O1` (centres undefined) the Potency was “inactive”.
In the case of `C#CCN[C@@H]1CCc2ccccc21`, the Potency is reported as “inactive”.
For `CC(=O)OC1CCCCC1C(C)(C)C` (centres undefined), the Potency was “inactive”.
For `CCOc1cccc(N)c1`, the Potency was “inactive”.
For `CC1(C)Oc2ccc(C#N)cc2[C@@H](N2CCCC2=O)[C@@H]1O`, the Potency was “inactive”.
With `COc1ccc(CCO)cc1` the Potency was “inactive”.
With `C/C(CC(C)C)=N\O` the Potency was “inactive”.
With `[O-][n+]1cccc(/C(Cl)=N/OC[C@@H](O)CN2CCCCC2)c1` the Potency was “inactive”.
With `CC(=O)OCC(=O)Nc1cc(C#N)cc(NC(=O)COC(C)=O)c1Cl` the Potency was “inactive”.
In the case of `CNCCS(=O)(=O)O`, the Potency is reported as “inactive”.
In the case of `CCC(=O)CC`, the Potency is reported as “inactive”.
With `CC(=O)O[C@@H]1CC2CCC1(C)C2(C)C` (some centres undefined) the Potency was “inactive”.
With `NCc1ccc(S(N)(=O)=O)cc1` the Potency was “inactive”.
In the case of `Cn1c(=O)c2[nH]c(Br)nc2n(C)c1=O`, the Potency is reported as “inactive”.
For `CCC[C@@H]1C[C@@H](C(=O)N[C@@H]([C@H]2O[C@H](SC)[C@H](O)[C@@H](O)[C@H]2O)[C@@H](C)O)N(C)C1`, the Potency was “inactive”.
For `O=Cc1cc2ccccc2o1`, the Potency was “inactive”.
For `Cc1c(N)cccc1Cl`, the Potency was “inactive”.
For `Cc1ccccc1C(N)=O`, the Potency was “inactive”.
With `O=C(Cn1ccnc1[N+](=O)[O-])NCc1ccccc1` the Potency was “inactive”.
For `CC(C)=CCC/C(C)=C/COC=O`, the Potency was “inactive”.
For `COC(=O)c1ccccc1C(=O)O`, the Potency was “inactive”.
With `CCO` the Potency was “inactive”.
With `CC(C)OC(=O)CCC(=O)OC(C)C` the Potency was “inactive”.
In the case of `CCOc1ccccc1OCC1CNCCO1` (centres undefined), the Potency is reported as “inactive”.
In the case of `CCCCCCCCCCCCCCC(=O)NC(CO)CCCCCCCCCCCCCC` (centres undefined), the Potency is reported as “inactive”.
In the case of `O=C(CCCCC(=O)Nc1c(I)cc(I)c(C(=O)O)c1I)Nc1c(I)cc(I)c(C(=O)O)c1I`, the Potency is reported as “inactive”.
With `CC1(C)O[C@H]2CC(=O)OC[C@]23[C@H]2CC[C@@]4(C)[C@H](c5ccoc5)OC(=O)[C@H]5O[C@]54[C@]2(C)C(=O)C[C@@H]13` the Potency was “inactive”.
With `CCCCCCCCCCCCCCCCCCOCCO` the cytotoxicity increase was 0.179% [at 15.8 µM].
With `CC1=C(C(=O)O)N2C(=O)[C@@H](NC(=O)[C@H](N)C3=CCC=CC3)[C@H]2SC1` the Potency was “inactive”.
With `CC(=O)OC(C)=O` the Potency was “inactive”.
With `Cc1ccc(N)cc1S(=O)(=O)O` the Potency was “inactive”.
With `COC(=O)c1cccc(Cl)c1` the Potency was “inactive”.
For `CC(=O)O[Si](C)(OC(C)=O)OC(C)=O`, the Potency was “inactive”.
For `CC1(C)CC(OC(=O)CCCCCCCCC(=O)OC2CC(C)(C)NC(C)(C)C2)CC(C)(C)N1`, the cytotoxicity increase was -5.51% [at 15.8 µM].
For `CCOC(=O)CC1(C)OCC(C)O1` (centres undefined), the Potency was “inactive”.

Experiment: qHTS RealTime-Glo MT Cell Viability Assay in HepG2 cells - 32 hour (AID 1224877); note: nearly all actives have a fitted effect of over 55% in size
Conditions: RealTime-Glo luminescence; series mostly up to 76.8 µM
In short: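 HepG2 cells were seeded at 600 cells/well together with NanoLuc luciferase and a cell-permeant prosubstrate, preincubated 5 h at 37 C/5% CO2, then pin-dosed with compounds in DMSO. Nonlytic luminescence from viable cells was read at each time point.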
For `COc1nc(N)nc2nc[nH]c12`, the outcome was “inactive”.
With `OC1OCCOC1O` (centres undefined) the outcome was “inactive”.
For `CCCCCCC1(C)CCC(=O)O1` (centres undefined), the outcome was “inactive”.
For `C#CCN[C@@H]1CCc2ccccc21`, the outcome was “inactive”.
With `CC(=O)OC1CCCCC1C(C)(C)C` (centres undefined) the outcome was “inactive”.
For `CCOc1cccc(N)c1`, the outcome was “inactive”.
For `CC1(C)Oc2ccc(C#N)cc2[C@@H](N2CCCC2=O)[C@@H]1O`, the outcome was “inactive”.
With `COc1ccc(CCO)cc1` the outcome was “inactive”.
In the case of `C/C(CC(C)C)=N\O`, the outcome is reported as “inactive”.
In the case of `[O-][n+]1cccc(/C(Cl)=N/OC[C@@H](O)CN2CCCCC2)c1`, the outcome is reported as “inactive”.
With `CC(=O)OCC(=O)Nc1cc(C#N)cc(NC(=O)COC(C)=O)c1Cl` the outcome was “inactive”.
With `CNCCS(=O)(=O)O` the outcome was “inactive”.
In the case of `CCC(=O)CC`, the outcome is reported as “inactive”.
For `CC(=O)O[C@@H]1CC2CCC1(C)C2(C)C` (some centres undefined), the outcome was “inactive”.
For `NCc1ccc(S(N)(=O)=O)cc1`, the outcome was “inactive”.
For `Cn1c(=O)c2[nH]c(Br)nc2n(C)c1=O`, the outcome was “inactive”.
With `CCC[C@@H]1C[C@@H](C(=O)N[C@@H]([C@H]2O[C@H](SC)[C@H](O)[C@@H](O)[C@H]2O)[C@@H](C)O)N(C)C1` the outcome was “inactive”.
For `O=Cc1cc2ccccc2o1`, the outcome was “inactive”.
For `Cc1c(N)cccc1Cl`, the outcome was “inactive”.
For `Cc1ccccc1C(N)=O`, the outcome was “inactive”.
In the case of `O=C(Cn1ccnc1[N+](=O)[O-])NCc1ccccc1`, the outcome is reported as “inactive”.
In the case of `CC(C)=CCC/C(C)=C/COC=O`, the outcome is reported as “inactive”.
In the case of `COC(=O)c1ccccc1C(=O)O`, the outcome is reported as “inactive”.
For `CCO`, the outcome was “inactive”.
For `CC(C)OC(=O)CCC(=O)OC(C)C`, the outcome was “inactive”.
In the case of `CCOc1ccccc1OCC1CNCCO1` (centres undefined), the outcome is reported as “inactive”.
For `CCCCCCCCCCCCCCC(=O)NC(CO)CCCCCCCCCCCCCC` (centres undefined), the outcome was “inactive”.
In the case of `O=C(CCCCC(=O)Nc1c(I)cc(I)c(C(=O)O)c1I)Nc1c(I)cc(I)c(C(=O)O)c1I`, the outcome is reported as “inactive”.
For `CC1(C)O[C@H]2CC(=O)OC[C@]23[C@H]2CC[C@@]4(C)[C@H](c5ccoc5)OC(=O)[C@H]5O[C@]54[C@]2(C)C(=O)C[C@@H]13`, the outcome was “inactive”.
`CCCCCCCCCCCCCCCCCCOCCO` showed an activity change, negative = cytotoxic of -5.24% [at 15.8 µM].
In the case of `CC1=C(C(=O)O)N2C(=O)[C@@H](NC(=O)[C@H](N)C3=CCC=CC3)[C@H]2SC1`, the outcome is reported as “inactive”.
In the case of `CC(=O)OC(C)=O`, the outcome is reported as “inactive”.
In the case of `Cc1ccc(N)cc1S(=O)(=O)O`, the outcome is reported as “inactive”.
With `COC(=O)c1cccc(Cl)c1` the outcome was “inactive”.
For `CC(=O)O[Si](C)(OC(C)=O)OC(C)=O`, the outcome was “inactive”.
`CC1(C)CC(OC(=O)CCCCCCCCC(=O)OC2CC(C)(C)NC(C)(C)C2)CC(C)(C)N1` showed an activity change, negative = cytotoxic of 3.56% [at 15.8 µM].
With `CCOC(=O)CC1(C)OCC(C)O1` (centres undefined) the outcome was “inactive”.
